Compound activity: PubChem BioAssay, National Center for Advancing Translational Sciences (NCATS)
Hits are enriched below; roughly 7.2% of the tested compounds scored in any of these assays.
HCV inh: HCV inhibition. Huh7.5.1 HCVcc-Cre infection, luciferase reporter, 44 h. actives 3.4% (n = 340,000). Potency, µM (doses to about 41.8 µM), without a hit: top-dose activity change, negative = inhibition, actives largely listed as inhibitors
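HCVcc-Cre virus at an moi near 0.5 was added right after compound to cells cultured 4 h from seeding (1,000 cells/well). Luciferase activity was determined 44 h later, 15 min after substrate addition at RT.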
Marburg entry inh: Marburg virus entry inhibition | actives 1.8% (n = 300,000) | Marburg virus pseudotyped entry inhibition, cell reporter | Potency, µM (titrated, usually from 37.8 µM), without a hit: at the top dose activity change, negative = inhibition, most hits filed as inhibitors; calls by dose curve; tested in HEK293 cells
RE007 growth inh: less growth of the S. pombe RE007 Vpr strain; AID 651644; Potency, µM (doses to about 92.2 µM), for inactives: at the top dose activity change, negative = less growth, hits mostly inhibitors; S. pombe RE007 Vpr strain, BacTiter-Glo ATP luminescence, 24 h; actives 0.21% (n = 360,000); active = well fitted falling curve with a large enough effect; inconclusive = small, poorly fitted or top-dose-only effect; inactive = no such curve, though single readings can be large or run the other way; note: nearly all actives have a fitted effect of over 50% in size
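Fission yeast RE007 carrying one integrated HIV-1 vpr copy, seeded at OD 0.01 in PMG+AL medium with 23 nL pinned compound. Grown 24 h at 30 degrees; viability read by BacTiter-Glo luminescence after 5 min.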
FMDV inh: foot and mouth disease virus antiviral activity; actives 1.2% (n = 410,000); FMDV antiviral cell-based qHTS; AID 1159524; Potency, µM (top dose mostly 57.9 µM), for the others: at the highest dose activity change, negative = inhibition, hits mostly inhibitors; calls by dose curve; tested in HEK293T cells; note: read-out not given here; nearly all actives have a fitted effect of over 45% in size
Sm TGR block: S. mansoni TGR enzyme inhibition | AID 485364 | purified TGR, DTNB reduction, TNB absorbance 405 nm | actives 3% (n = 360,000) | Q962Y6 | Potency, µM (titrated, usually from 114 µM), for inactives: at the highest dose activity change, negative = inhibition, most hits filed as inhibitors; note: nearly all actives have a fitted effect of over 60% in size
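Kinetic colorimetric format: TGR-catalysed, NADPH-driven DTNB reduction monitored via TNB absorbance. Enzyme dispensed at 20 nM; compound exposure 15 min at room temperature before reaction start.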
LASV entry inh: inhibitors of Lassa virus binding or cell entry; AID 540256; Lassa virus pseudotype entry inhibition, cell reporter; Potency, µM (highest dose often 37.9 µM), for the others: at the highest dose activity change, negative = inhibition, actives largely listed as inhibitors; actives 1.2% (n = 300,000); calls by dose curve; tested in HEK293 cells; note: nearly all actives have a fitted effect of over 50% in size
Starred values were filed as active, the others as inactive; ? = inconclusive; . = not tested or not shown; [ ] = another dose, or the depositor's remark. Unless noted, calls come from the whole dose curve; as a rule, active = well fitted curve in the direction sought with a large enough effect; inconclusive = small, poorly fitted or top-dose-only effect, or another doubt; inactive = no such curve, though single readings can be large; an effect the other way counts as inactive or inconclusive. % is set by controls: 0 for no effect and ±100 for the full control effect; potency is the fitted concentration of half-maximal effect.

SMILES	HCV inh	Marburg entry inh	RE007 growth inh	FMDV inh	Sm TGR block	LASV entry inh
CNc1cccccc1=S	-3%	-4%	-29%	-3%	5.6µM*	15%
O=C(CN(Cc1ccco1)C(=O)Cn1nnc(-c2cccs2)n1)NCc1ccccc1	-24%	-2%	3%	.	18µM*	-3%
COc1ccccc1-c1ccc(Nc2cccc(C(F)(F)F)c2)nn1	-13%	0%	2%	-21%	4%	-1%
CCOc1ccc(CN(C(=O)/C=C/c2ccco2)C2CCS(=O)(=O)C2)cc1 (centres undefined)	15%	.	12%	-14%	4.5µM*	.
COCCN(CC1CCCN(C2Cc3ccccc3C2)C1)C(=O)CCSC (centres undefined)	-5%	.	-11%	1%	?	.
O=C(CCl)N(CCc1ccccc1)CCc1ccccc1	?	?	4%	28µM*	13µM*	?
Cc1ccc(Cn2ccnc2SCC(=O)Nc2nc3ccccc3s2)cc1	.	.	.	10%	0%	-20%[46.1 µM]
CCc1ccc(-c2cc(C)no2)cc1S(=O)(=O)N1CCN(c2ccc(OC)cc2)CC1	?	?	-14%	-23%	-1%	?
Cc1ccc(C(C(=O)NC2CCCCC2)N(C(=O)Cc2c[nH]c3ccccc23)c2ccccc2)o1 (centres undefined)	-10%	?	1%	-24%	-10%	?
CCCCNc1nc(Nc2ccc(C)c(Cl)c2)c2cnn(C)c2n1	13µM*	.	-4%	?	-4%	.
CCCS(=O)(=O)NCc1c(C)ncc2c1CCN(C(=O)/C=C/c1ccccc1)C2	.	.	.	-9%	.	.
COc1ccc2sc(C)[n+](C)c2c1	13%	-1%[46.1 µM]	3%	-2%	4%	4%[46.1 µM]
COc1cc(-c2cc3n(C)c(C)c(CCC(=O)NC4CCCCC4)c(=O)n3n2)cc(OC)c1OC	.	.	.	-1%	-3%	16%[46.1 µM]
COc1ccc2cc(C(=O)N3CCN(Cc4ccc5c(c4)OCO5)CC3)[nH]c2c1	10µM*	?	2%	-25%	-31%	?
Cc1[nH]c2ccccc2c1SCc1nnc(SCc2ccc(Cl)cc2)n1C	11µM*	?	-5%	1%	1%	?
COC(=O)CC1c2ccccc2C=C(C)N1C(=O)OC (centres undefined)	.	9%[14.2 µM]	.	.	.	.
Cc1ccc(-c2ccc(C3C(C#N)=C(N)Oc4n[nH]c(C)c43)o2)cc1 (centres undefined)	15%	-4%	11%	22%	-16%	18%
CCOC(=O)c1ccc(NC(=O)CSc2nnc(-c3ccncc3)n2-c2ccccc2)cc1	.	.	.	17%	9%	21%[46.1 µM]
O=C(C1CCCCC1)N1C[C@@H](n2cc(-c3ccc(F)cc3)nn2)[C@@H](O)C[C@@H]1c1ccccc1	.	.	.	.	.	-2%[46.1 µM]
CCc1ccc(/C=N/NC(=O)c2cc(-c3ccccc3OC)nc3ccccc23)s1	-22%	?	3%	-10%	-2%	?
CC1=CC(c2ccc(Cl)cc2)n2nc(NC(=O)CCC(=O)O)nc2N1 (centres undefined)	1%	2%[46.1 µM]	17%	-11%	10µM*	24%
O=C(NC(=S)Nc1ccc(Cl)c(C(=O)O)c1)c1ccco1	10%	.	18%	27%	45µM*	.
Cc1c(NC(C)c2cc(Cl)ccc2O)c(=O)n(-c2ccccc2)n1C (centres undefined)	3%	11%	1%	2%	?	23%
COc1ccc(C(c2nnnn2Cc2ccc(F)cc2)N2CCN(c3ccc(OC)cc3)CC2)cc1 (centres undefined)	-22%	?	9%	0%	0%	3.2µM*
CCOc1ccc(Cl)cc1C1CC(=O)Nc2cc(OC)c(OC)c(OC)c21 (centres undefined)	.	20%[46.1 µM]	.	3%	1%	-2%[46.1 µM]
COc1cccc(CN2CCN(Cc3ccccc3C(F)(F)F)CC2)c1	29%	?	1%	-22%	6%	-8%[46.1 µM]
COc1cc2c(cc1OC)C(COc1ccc3c(C)cc(=O)oc3c1)N(C(=O)CC(C)C)CC2 (centres undefined)	.	16%[46.1 µM]	.	0%	-3%	-24%[46.1 µM]
CCCN(C(=O)CCc1nc(-c2ccc(OC)cc2)no1)c1ccccc1F	.	-5%[46.1 µM]	.	?	4%	?
CN1CCCCCC1C(=O)NCC1Cc2cc(-c3cnccn3)ccc2O1 (centres undefined)	.	.	.	10%	.	.
